VDR inh: Inhibitors of the vitamin D receptor (VDR): qHTS; VDR-SRC2-3 peptide fluorescence polarization, 2 h; Potency, µM, inactives show max response, negative = inhibition, most hits filed as inhibitors; 0.93% of 400,000 active
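VDR–SRC2-3 interaction, FP format. Cmpds 23 nl via pintool, brief spin, 2 h ambient incubation.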
TDP1 cell CPT: qHTS for Inhibitors of human tyrosyl-DNA phosphodiesterase 1 (TDP1): qHTS in cells in presence of CPT; 12% of 420,000 active; chicken DT40 Tdp1-/-;hTDP1 cells + 20 nM CPT, ATP luminescence, 48 h; Potency, µM (highest dose often 46.2 µM), inactives show at the highest dose activity change, negative = growth inhibition, most hits filed as inhibitors; note: nearly all actives have a fitted effect of over 55% in size
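Chicken DT40 Tdp1-/- cells stably complemented with human TDP1 were seeded at 400 cells/well in medium containing 20 nM camptothecin, exposed to pin-transferred compounds, and grown at 37 °C for at least 48 hr. Viability was read as ATP luminescence.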
GCN5L2 inh: qHTS Assay for Inhibitors of GCN5L2; 0.21% of 390,000 active; Potency, µM (series often up to 58.9 µM), for inactives: top-dose activity change, negative = inhibition, most hits filed as inhibitors; AID 504327, 2011; GCN5L2 HAT assay, ThioGlo1 CoA-SH fluorescence
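Enzyme at 20nM final was mixed with library compounds for 15 min at room temperature. Peptide H3(1-25) at 75uM, acetyl-CoA at 70uM and ThioGlo1 at 50uM were then added. Plates were read immediately and after 20 min (Ex340nm/Em540nm).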
TDP1 inh: qHTS Assay for Inhibitors of Tyrosyl-DNA Phosphodiesterase (TDP1). 0.28% of 350,000 active. Tyrosyl-DNA phosphodiesterase 1 (Homo sapiens), Q9NUW8. Potency, µM (series often up to 130 µM), for the others: at the highest dose activity change, negative = inhibition, hits mostly inhibitors. recombinant TDP1, AlphaScreen DNA substrate cleavage; note: nearly all actives have a fitted effect of over 40% in size
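Recombinant human Tdp1 (E. coli-expressed, 1 nM final) preincubated with compounds 15 min at room temperature, then 5'-biotin/3'-phosphotyrosine-FITC DNA substrate (15 nM final) added for 5 min. AlphaScreen beads (10 ug/ml final) added 10 min; cleavage lowers signal.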
DT40 TDP1 no CPT: qHTS for Inhibitors of human tyrosyl-DNA phosphodiesterase 1 (TDP1): qHTS in cells in absence of CPT | DT40 Tdp1-/- hTDP1 cells, no CPT, ATP luminescence, 48 h | Potency, µM (titrated, usually from 46.2 µM), for inactives: at the top dose activity change, negative = growth inhibition, usual class: inhibitors | 15% of 420,000 active | AID 686978, 2013; note: nearly all actives have a fitted effect of over 55% in size
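Readout: luminescence from CellTiter-Glo after 30 min in the dark at RT. Cells: DT40 Tdp1-/- with stable hTDP1, 400/well. Exposure: compounds alone, ≥48 hr, 37 °C.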
PLK1 PBD block: qHTS for Inhibitors of PLK1-PDB (polo-like kinase 1 - polo-box domain): Primary Screen | Potency, µM, without a hit: max response, negative = inhibition, most hits filed as inhibitors | Plk1 PBD binding of FITC phosphopeptide, fluorescence polarization | Serine/threonine-protein kinase PLK1 (Homo sapiens), P53350 | 2.8% of 360,000 active; note: series mostly up to about 57 µM; nearly all actives have a fitted effect of over 65% in size
Target sequence (P53350 whole entry, looked up, the tested form may be a part): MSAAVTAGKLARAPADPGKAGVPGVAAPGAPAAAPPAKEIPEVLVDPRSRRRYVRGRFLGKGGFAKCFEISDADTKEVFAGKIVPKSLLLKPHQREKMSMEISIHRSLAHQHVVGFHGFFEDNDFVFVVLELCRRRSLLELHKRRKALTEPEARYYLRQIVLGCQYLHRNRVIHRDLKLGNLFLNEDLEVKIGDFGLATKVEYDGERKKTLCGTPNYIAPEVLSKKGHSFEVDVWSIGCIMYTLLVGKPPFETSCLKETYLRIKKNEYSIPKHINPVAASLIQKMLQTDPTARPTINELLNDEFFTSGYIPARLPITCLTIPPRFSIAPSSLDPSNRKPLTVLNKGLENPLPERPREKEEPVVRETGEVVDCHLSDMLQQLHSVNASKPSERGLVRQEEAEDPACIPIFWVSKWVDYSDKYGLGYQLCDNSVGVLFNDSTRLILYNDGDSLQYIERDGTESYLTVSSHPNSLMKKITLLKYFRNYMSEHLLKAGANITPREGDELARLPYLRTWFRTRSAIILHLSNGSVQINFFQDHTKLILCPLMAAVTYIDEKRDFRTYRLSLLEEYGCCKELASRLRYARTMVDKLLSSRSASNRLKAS
* = called active by the depositor; ? = inconclusive; / = not tested or not shown; [ ] = another dose, or the depositor's remark. In the library only some 18% were active in any assay of this set; here they are far more common. Calls come from the whole dose curve; as a rule, active = well fitted curve in the direction sought with a large enough effect; inconclusive = small, poorly fitted or top-dose-only effect, or another doubt; inactive = no such curve, though single readings can be large; an effect the other way counts as inactive or inconclusive. % is set by controls: 0 for no effect and ±100 for the full control effect; potency is the fitted concentration of half-maximal effect.

SMILES	VDR inh	TDP1 cell CPT	GCN5L2 inh	TDP1 inh	DT40 TDP1 no CPT	PLK1 PBD block
C[C@H](CO)N1C[C@H](C)[C@@H](CN(C)C(=O)Nc2ccc(C(F)(F)F)cc2)Oc2c(NC(=O)Nc3ccc4c(c3)OCO4)cccc2C1=O	0%	?	-9%	4%	18µM*	-20%
COc1ccc(Cn2c(CO)cnc2SCc2ccccc2C)cc1	10%	?	16%	7%	?	/
Cc1ccc(-c2nnc(C3CCN(S(=O)(=O)c4ccc(C)c(C)c4)CC3)o2)cc1	-14%	?	-12%	4%	26µM*	/
Cn1c(SCc2ccccc2)nnc1C1CCCN(Cc2cccc3ncccc23)C1 (stereo not drawn)	/	?	/	/	-27%	/
O=C(Cc1ccc(Cl)cc1)N1CCN(c2ccccc2)CC1	4%	-22%	?	/	11%	-15%
CCOC(=O)N1CCN(S(=O)(=O)c2ccc(OC)c(Cl)c2)CC1	3%	-8%	-1%	1%	-23%	1%
O=C(CCN1C(=O)/C(=C/c2ccccc2Cl)SC1=S)NC1CCCC1	-6%	8.2µM*	-30%	4%	9.2µM*	-9%
O=C(Nc1ccc(F)c(Cl)c1)c1cncs1	?	-17%	14%	/	-30%	-11%
Cc1cccc(N2CCN(C(=S)NC3CCCCC3)CC2)c1C	-7%	?	-12%	4%	16µM*	-15%
CCOC(=O)/C=c1/s/c(=C/c2ccc3cc(OC)ccc3c2)c(=O)n1CC(=O)NCc1ccc2c(c1)OCO2	5%	5.8µM*	/	/	9.2µM*	16%
COC(=O)c1ccc(NC(=O)c2cc(-c3ccncc3)nc3ccccc23)cc1	17%	?	0%	4%	?	8%
COc1ccc(N(Cc2cccs2)C(=O)COc2cccc(C)c2C)cc1	9%	?	-17%	-3%	18µM*	/
COc1ccccc1NC(=O)CN1CCN(CC(=O)Nc2ccccc2Cl)CC1	-24%	25%	-13%	/	-20%	-6%
C/C(=N/Nc1ncc(Br)cn1)c1ccc(Br)cc1	?	?	-9%	2%	?	4.7µM*
Cc1noc(C)c1CSCC(=O)N(C)CC(=O)Nc1ccc(F)c(F)c1F	10%	-12%	-2%	0%[0.505 µM]	-18%	-7%
O=C(NC1CC1)c1ccc(NC(=O)C2CCCC2)cc1	-13%	8%	/	/	-17%	-3%
Cc1c(CCC(=O)NCc2cccc(Cl)c2)c(=O)oc2c(C)c(O)ccc12	18%	-2%	-6%	2%	-15%	/
Cc1nn(Cc2ccccc2Cl)c(C)c1NC(=O)/C=C/c1cnn(C)c1	10%	-25%	-8%	2%	?	-5%
CCCn1c(C)cc(C(=O)Cn2nnc3ccccc3c2=O)c1C	-16%	-3%	-1%	8%	-23%	2%
CCc1ccccc1S(=O)(=O)Cc1ccc(C(=O)NCCc2ccc(C)cc2)o1	-23%	?	-5%	0%	29µM*	/
Cc1ccc(CNC(=O)C2CCC(=O)N2C(C)C)cc1 (stereo not drawn)	-4%	7%	4%	/	2%	-8%
CC(C)NC(=O)C1(C)CN(S(C)(=O)=O)CC(=O)N1CCc1ccccc1F (stereo not drawn)	/	2%	/	/	-7%	-8%
CC(C)CCn1c(=O)c2sccc2n2c(CCCC(=O)Nc3ccc(C(C)C)cc3)nnc12	10%	?	-9%	5%	15µM*	/
C=C1CCN(CC(=O)OC)S(=O)(=O)c2ccccc21	-17%	0%	-10%	1%	-8%	-3%
CC12CN3CC(c4ccccc4)(CN(C1)C3c1ccc(Cl)cc1)C2=O (stereo not drawn)	4%	?	2%	-2%	?	/
SMILES	VDR inh	TDP1 cell CPT	GCN5L2 inh	TDP1 inh	DT40 TDP1 no CPT	PLK1 PBD block
N#Cc1nc(N2CCCC2)nc(N2CCCC2)n1	5%	13µM*	-3%	-1%	14µM*	-4%
CO/N=C/C(C#N)=C/c1cc(C(=O)c2ccccc2)cn1C	-16%	-20%	-18%	2%	21µM*	-6%
C=CCNC(=O)c1onc(CSc2cc(C)cc(C)c2)c1C(=O)NCC=C	-10%	?	-19%	-5%	18µM*	-7%
CCc1ccccc1NC(=O)CN1CCN(C(=O)CCC(=O)N2CCC(c3ccccc3)=N2)CC1	-1%	15µM*	-4%	0%[56.1 µM]	26µM*	-1%
COc1ccc(Br)cc1CN1CCN(C(=O)c2ccc(F)cc2)CC1	-15%	?	-8%	-9%	21µM*	-6%
O=C1C=CC(=O)c2c(O)c(N3CCN(CCO)CC3)c(Cl)c(O)c21	8.9µM*	0.58µM*	/	/	0.58µM*	12µM*
Cc1ccc2nc(NC(=O)c3cc(-c4ccco4)nc4ccccc34)sc2c1	-6%	?	?	3%	?	-10%
OC1(c2cccnc2)CCN(Cc2ccc3c(c2)CN(Cc2cccc4nccnc24)CCO3)CC1	/	-3%[9.04 µM]	/	/	-29%	/
O=C1C(Cc2ccccc2)Nc2ncnc(N3CCN(c4ccccc4)CC3)c2N1Cc1ccc(Cl)cc1 (stereo not drawn)	-5%	?	-14%	/	18µM*	-8%
Cn1c(-c2sc3ccccc3c2Cl)n[nH]c1=S	15%	-10%	-5%	8%	-1%	-22%
CC(Sc1nc(-c2ccccc2)cc(C(F)(F)F)n1)C(=O)Nc1sc2c(c1C#N)CCC2 (stereo not drawn)	3%	?	-13%	1%	?	24µM*
CCC(CC)C(=O)Nc1nc2c(s1)CC(C)CC2 (stereo not drawn)	12%	16µM*	-9%	6%	18µM*	/
COc1ccc(-n2c(=O)c(-c3cn(C)c4ccccc34)nc3cnc(N4CCOCC4)nc32)cc1	-2%	-4%	-5%	/	12%	/
O=C(CN1C(=O)/C(=C2\SC(=S)N(C3CCS(=O)(=O)C3)C2=O)c2ccccc21)Nc1ccccc1 (stereo not drawn)	-25%	?	-5%	-3%	13µM*	-13%

Assay outcomes deposited in PubChem by National Center for Advancing Translational Sciences (NCATS).
